Assay outcomes from PubChem BioAssay.
TRHR enhancer – allosteric enhancers of human TRH receptor; actives 0.66% (n = 360,000); AID 493056; P34981; enhancement, % at 2 µM; TRHR cells, fluo-8 calcium fluorescence, EC20 TRH enhancement; in the data active means enhancement above about 30%; further: 0% is about no effect
Target sequence (P34981 whole entry, looked up): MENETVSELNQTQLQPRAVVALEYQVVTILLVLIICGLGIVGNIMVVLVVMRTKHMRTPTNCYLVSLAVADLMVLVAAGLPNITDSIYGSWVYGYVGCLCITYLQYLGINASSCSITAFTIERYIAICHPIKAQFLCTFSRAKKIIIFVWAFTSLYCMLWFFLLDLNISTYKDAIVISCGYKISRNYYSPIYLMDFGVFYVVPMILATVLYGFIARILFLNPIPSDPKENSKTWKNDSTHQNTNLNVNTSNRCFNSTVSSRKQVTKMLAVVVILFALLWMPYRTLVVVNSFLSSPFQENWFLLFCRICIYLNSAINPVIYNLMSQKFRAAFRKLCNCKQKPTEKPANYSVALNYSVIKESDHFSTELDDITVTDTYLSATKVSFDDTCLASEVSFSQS
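Enhancer read-out: after compound pinning and an initial kinetic agonist-mode read, an EC20 of TRH (10 nM final) was injected and fluo-8 calcium signal (Ex 480/Em 530) followed at 1 s/cycle for 100 cycles in TRHR-expressing cells.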
D1 potentiator – human D1 dopamine receptor positive modulation; P21728; HEK293 TREx D1 cells, calcium flux, dopamine EC20 potentiation; potentiation, % at 10 µM; actives 0.036% (n = 360,000); AID 504651; in the data active means potentiation above about 30%; further: 0% is about no effect
D1 agonist – human D1 receptor agonism; actives 1% (n = 360,000); P21728; HEK293 T-REx D1 cells, calcium flux, agonist mode; activation, % at 2 µM; further: 0% is about no effect
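Agonism was scored from calcium flux recorded over 180 s (1 read/s) after pintool compound addition, following a 10-cycle baseline. Cells were inducible force-coupled HEK293 TREx D1, plated overnight at 30 C and loaded with no-wash calcium dye.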
TRHR ag – TRH receptor (human) agonism | actives 0.18% (n = 360,000) | activation, % at 2 µM | P34981 | TRHR cells, calcium flux fluo-8, FDSS agonist mode | AID 493084; further: 0% is about no effect
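TRHR-expressing cells, plated overnight in medium with 10% serum, were loaded with fluo-8 calcium dye at room temperature. After a 10 s baseline, library compound was pin-added and calcium release was recorded kinetically (ex 480/em 530) as agonist response.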
D1 antag – blocks dopamine activation of the human D1 receptor. P21728. HEK293 TREx D1 cells, calcium flux, dopamine EC80; hits give low values. activity change, negative = inhibition, % at 10 µM. actives 3.2% (n = 360,000). AID 504652; in the data active means activity change below about -30%; further: on the % scale 0 is the no-effect control and ±100 the full control effect
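Kinetic fluorescence of a calcium dye serves as the read-out. D1-expressing Hek293 Trex cells, induced overnight at 30 C, are exposed to compound for 180 s before an EC80 dopamine addition, then read 180 s further.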
* marks the source's active call; other numbers are inactive results; . = no result given; ! = not active in a repeat. In the library only some 4.7% were active in any assay of this set; here they are far more common. Unless noted, no stated cut-off is given here; in the data, active means activation above about 30%; inactive means the rest.

SMILES | TRHR enhancer | D1 potentiator | D1 agonist | TRHR ag | D1 antag
COc1ccc(CCNc2nccn(-c3ccc(C)c(C)c3)c2=O)cc1OC | 14 | -4 | 4 | 0 | -44*
N#CN1CCC(NC(=O)c2cccc(C(F)(F)F)c2)CC1 | 0 | -3 | 0 | -2 | 5
c1ccc(-c2ccccc2OCCOCCN2CCCCC2)cc1 | 3 | -11 | 24 | 1 | -47*
Cc1ccc2cc(CCNS(=O)(=O)c3ccc(Cl)cc3)c(=O)[nH]c2c1C | -6 | -6 | -2 | 0 | -37*
Cn1cc([N+](=O)[O-])c(C(=O)Nc2nc(-c3ccc(Cl)cc3)cs2)n1 | 3 | 3 | 28 | 0 | -48*
CCOC(=O)Cn1c(=O)n(CC2CCCO2)c2nc(-c3ccc(OC)cc3OC)nc(C(N)=O)c21 (stereo not given) | 42* | 0 | 1 | 0 | 1
O=C(C1COc2ccccc2O1)N1CCN(c2nc3ccc([N+](=O)[O-])cc3s2)CC1 (stereo not given) | -7 | 0 | 6 | 0 | -24
CCc1cccc(C)c1NC(=O)c1cc(S(=O)(=O)N(Cc2ccc(C(=O)OC)cc2)Cc2ccc(OC)c(OC)c2)ccc1F | -9 | 2 | 5 | 0 | -38*
Cc1ccc2oc(=O)c(S(=O)(=O)c3ccc(F)cc3)cc2c1 | -5 | 0 | 2 | -1 | -1
Cc1ccc(NC(=O)Cc2sc(C)nc2-c2ccc(C)cc2)cc1 | 5 | -11 | 1 | -1 | -35*
O=C(CN1C(=O)NC2(CCCCCCC2)C1=O)Nc1ccc(Br)cc1 | 0 | 2 | 0 | 0 | -40*
Cc1cc(OC(=O)c2c(Cl)cc(Cl)cc2Cl)nc(C)n1 | -2 | 2 | 1 | -1 | 15
CC(=O)Nc1nc(-c2ccc([N+](=O)[O-])cc2)cs1 | 3 | -5 | -1 | 0 | -9
CCCOc1ccc(/C(O)=C2/C(=O)C(=O)N(CCCOC)C2c2ccncc2)cc1 (stereo not given) | 1 | 7 | -1 | 0 | 10
CCOc1ccc(CNC(=O)c2sc3nc(C)cc(C)c3c2-n2cccc2)cc1 | 17 | -3 | -1 | -1 | -18
CCC(=O)N1CCc2cc(CNC(=O)Cc3ccc(OC)c(OC)c3)ccc21 | 4 | 1 | 1 | 0 | -7
COCC1CCN(C(=O)c2cc(COc3ccc(-n4cncn4)cc3)on2)CC1 | -5 | -1 | 2 | -1 | -36*
COc1ccc(/C=N/NC(=O)CO/N=C(\C)c2cccs2)cc1 | -2 | -4 | 0 | 1 | 1
CCNC(=S)NNC(=O)c1cc(-c2ccccc2C)nc2ccccc12 | -7 | 5 | 1 | -1 | -11
COc1ccc(COc2ccccc2C(=O)NCc2ccccc2)cc1F | -8 | -3 | 12 | 1 | -37*
CCC(C)N1C(=O)/C(=C/c2c(NCCCOC(C)C)nc3c(C)cccn3c2=O)SC1=S (stereo not given) | -6 | -5 | 81* | 34* | -6
Cc1ccc(CCNC(=O)CCS(=O)(=O)c2cc3c(cc2C)NC(=O)CO3)cc1 | 3 | -1 | 0 | 0 | -86*!
O=C(NC1CCCc2ccccc21)c1cccc(Br)c1 (stereo not given) | -2 | -2 | 3 | -1 | -44*
COC(=O)C1=C(c2ccccc2)c2ccccc2S(=O)(=O)N1CC(=O)Nc1ccc(OC)cc1OC | -10 | -2 | 6 | 1 | 3
CCc1ccc(NC(=O)C(=O)NCCc2sc3nc(-c4ccc(OC)cc4)nn3c2C)cc1 | 3 | -2 | 5 | 0 | .
SMILES | TRHR enhancer | D1 potentiator | D1 agonist | TRHR ag | D1 antag
Cc1cc2c(s1)c1cnn(Cc3c(F)cccc3F)c(=O)c1n2C | 1 | 7 | 1 | 0 | -10
Cc1[nH]c2ccccc2c1/C=N/Nc1ccccn1 | 7 | -1 | 3 | 0 | -5
O=C(Cn1c(=O)n(-c2ccc(Cl)cc2)c(=O)c2c3c(sc21)CCCCC3)Nc1cccc(Cl)c1 | 0 | 0 | 11 | 1 | 5
Fc1ccc(-n2cc(-c3ccccc3)c3c(NN4CCOCC4)ncnc32)cc1 | 0 | -10 | 1 | -1 | -33*
Cc1ccc(S(=O)(=O)N(C)CC(=O)N2CCCCCC2)cc1 | 33* | 4 | -4 | 0 | -2
O=C(NC1CC1)c1ccc(Cn2c(SCc3cccc(F)c3)nc3cccnc32)cc1 | 6 | -4 | 29 | -1 | -12
CCOC(=O)N1CCN(c2c(N3CCN(c4ccccc4OC)CC3)c(=O)c2=O)CC1 | -11 | -3 | 0 | -1 | -33*
Cc1ccc2c(CC(=O)N(Cc3ccc(Cl)cc3)Cc3ccco3)coc2c1 | 7 | -1 | 33* | -1 | -22
